In PubChem BioAssay:
The source made the active and inactive calls. No rule for the calls is given here.

These molecules were tested against Pantothenate synthetase (Mycobacterium tuberculosis (strain ATCC 25618 / H37Rv)) (UniProt P9WIL5) (assay: Coupled enzyme confirmation of inhibitors against recombinant Mtb PanC (AID 375;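 also: 0% = full reaction with vehicle and 100% = no enzyme background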)). Details: coupled enzyme assay; at 10 µM, hits give high values.
Pantothenate synthetase (Mycobacterium tuberculosis (strain ATCC 25618 / H37Rv)), sequence (P9WIL5 whole entry, looked up): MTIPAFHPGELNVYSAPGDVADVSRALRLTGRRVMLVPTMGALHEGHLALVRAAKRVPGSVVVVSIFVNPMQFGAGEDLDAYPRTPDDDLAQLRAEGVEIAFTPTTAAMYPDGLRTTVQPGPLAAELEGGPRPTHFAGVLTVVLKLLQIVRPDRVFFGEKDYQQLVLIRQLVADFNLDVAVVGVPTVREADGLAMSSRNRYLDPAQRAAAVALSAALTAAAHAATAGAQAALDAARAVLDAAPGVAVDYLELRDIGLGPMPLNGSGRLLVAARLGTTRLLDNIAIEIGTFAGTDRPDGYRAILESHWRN

Question: How did the inhibition turn out when CCOCCCNC(=O)C1CCCN(S(=O)(=O)CC)C1 (configuration not stated) was run?
Answer: 0% (inactive)

Question: O=C(NCc1ccc2c(c1)OCO2)C1CCC(CNc2c(N3CCCCC3)c(=O)c2=O)CC1 (configuration not stated) was tested. Which inhibition did it give?
Answer: 0% (inactive)

Question: COc1ccccc1-c1cc2nc(C)c(CCC(=O)NCc3ccco3)c(C)n2n1 was tested. Which inhibition did it give?
Answer: 0% (inactive)

Question: How did the inhibition turn out when Cc1nc2ccccc2n1CCC(=O)Nc1cccc(F)c1 was run?
Answer: 4% (inactive)

Question: How did the inhibition turn out when COc1ccccc1C(=O)N1CCCC(c2nc(-c3cc(OC)c(OC)c(OC)c3)no2)C1 (configuration not stated) was run?
Answer: 0% (inactive)

Question: How did the inhibition turn out when CC(=O)OC(C)C[N+](C)(C)C (configuration not stated) was run?
Answer: 3% (inactive)

Question: For CCOc1ccc(NCCC(=O)c2ccc3c(c2)OCO3)cc1, which inhibition is on record?
Answer: 1% (inactive)

Question: For COCCCNC(=O)C(Cc1ccccc1)NS(=O)(=O)c1ccc2c(c1)c(=O)n(C)c(=O)n2C (configuration not stated), which inhibition is on record?
Answer: 0% (inactive)

Question: Which inhibition does the source give for CCCCC(CC)Cn1c2nc3ccccc3nc2c2c(=N)oc(C)nc21 (configuration not stated) here?
Answer: 7% (inactive)

Question: c1cncc(-c2nnc(SCCSc3nnc(-c4cccnc4)o3)o2)c1 was tested. Which inhibition did it give?
Answer: 0% (inactive)

Question: With O=C(CNCC1CCCO1)Nc1ccccc1-n1cccc1 (configuration not stated) as the molecule, how does the inhibition read?
Answer: 2% (inactive)

Question: O=C(Nc1cccnc1)c1cc2c(ccc3ccccc32)o1 was tested. Which inhibition did it give?
Answer: 0% (inactive)

Question: Which inhibition does the source give for CCOC(=O)C1CCN(S(=O)(=O)c2cc(Cl)c(C)cc2OC)CC1 here?
Answer: 4% (inactive)

Question: For Cc1ccc(NC(=O)CS(=O)CC(=O)NCC2CCCO2)cc1 (configuration not stated), which inhibition is on record?
Answer: 0% (inactive)

Question: CC(C)N(Cc1nc(-c2ccccc2)no1)C(=O)CCCN1C(=O)c2ccccc2C1=O was tested. Which inhibition did it give?
Answer: 9% (inactive)

Question: For COCC(=O)N(Cc1ccc(OC)cc1)Cc1nc2ccccc2c(=O)[nH]1, which inhibition is on record?
Answer: 0% (inactive)

Question: Which inhibition does the source give for COC(=O)c1cn(C(=O)OC)c2ccccc12 here?
Answer: 7% (inactive)
